From PubChem BioAssay AID1159580 (chemical genetic matrix, 2015)
The whole screen tested about 5,500 compounds, of which about 2,000 (36%) were called active. About 18% were inconclusive and are not listed. Cut-off read from the data, not from the text of the source: active = normalized growth mostly below about 0.91 (no sharp cut-off); inconclusive = no clear call, values can overlap the other calls; inactive = mostly above about 0.92. This is one part of the list.

Test: chemical genetic growth profiling, strain panel (AID 1159580);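 note: tested at 20 µM; growth read once vehicle control cultures reached saturation at 30 °C; 1 = growth at the plate median or of vehicle wells; lower values mean less growth of the strain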
Conditions: S. cerevisiae deletion strains, growth OD

Measured: normalized growth

FC(F)(F)c1cccc(N2CCNCC2)c1
inactive: locus YAL013W, strain DEP1, hits give low values 1 | locus YAL021C, strain ccr4, hits give low values 0.992 | locus YAL026C, strain drs2, hits give low values 1 | locus YAL030W, strain snc1, hits give low values 0.99 | locus YBL061C, strain skt5, hits give low values 0.992 | locus YBR009C, strain hhf1, hits give low values 0.978 | locus YBR021W, strain FUR4, hits give low values 0.991 | locus YBR023C, strain chs3, hits give low values 0.996 | locus YBR171W, strain sec66, hits give low values 1.01 | locus YBR229C, strain ROT2, hits give low values 1.01 | locus YBR231C, strain swc5, hits give low values 0.99 | locus YBR279W, strain paf1, hits give low values 1 | locus YCL011C, strain gbp2, hits give low values 0.999 | locus YCL016C, strain dcc1, hits give low values 0.991 | locus YCL029C, strain bik1, hits give low values 0.996 | locus YCL061C, strain MRC1, hits give low values 1 | locus YCL069W, strain vba3, hits give low values 1 | locus YCR088W, strain abp1, hits give low values 1.01 | locus YDL005C, strain med2, hits give low values 1 | locus YDL035C, strain GPR1, hits give low values 1 | locus YDL040C, strain nat1, hits give low values 0.988 | locus YDL074C, strain BRE1, hits give low values 0.994 | locus YDL101C, strain DUN1, hits give low values 1 | locus YDL134C, strain PPH21, hits give low values 1.01 | locus YDL185W, strain tfp1, hits give low values 0.994 | locus YDL192W, strain arf1, hits give low values 0.995 | locus YDR001C, strain nth1, hits give low values 1.01 | locus YDR069C, strain doa4, hits give low values 0.973 | locus YDR101C, strain arx1, hits give low values 0.994 | locus YDR137W, strain rgp1, hits give low values 1 | locus YDR159W, strain sac3, hits give low values 0.956 | locus YDR162C, strain NBP2, hits give low values 1.01 | locus YDR195W, strain ref2 0.928 | locus YDR297W, strain sur2, hits give low values 1 | locus YDR318W, strain mcm21, hits give low values 0.989 | locus YDR334W, strain swr1, hits give low values 1.01 | locus YDR335W, strain msn5, hits give low values 0.993 | locus YDR388W, hits give low values 0.977 | locus YDR392W, strain spt3, hits give low values 0.89 | locus YDR502C, strain sam2, hits give low values 0.98 | locus YEL003W, strain gim4, hits give low values 1.01 | locus YEL037C, strain rad23, hits give low values 1 | locus YEL061C, strain CIN8 (second series), hits give low values 1.01 | locus YEL061C, strain CIN8, hits give low values 1.01 | locus YER015W, strain faa2, hits give low values 0.994 | locus YER016W, strain bim1, hits give low values 0.995 | locus YER110C, hits give low values 0.976 | locus YER111C, strain swi4, hits give low values 0.999 | locus YER155C, strain BEM2 (second series), hits give low values 0.93 | locus YER155C, strain BEM2, hits give low values 1.01 | locus YER167W, strain BCK2, hits give low values 1 | locus YFR010W, strain ubp6, hits give low values 1.03 | locus YGL078C, strain dbp3, hits give low values 0.973 | locus YGL086W, strain mad1, hits give low values 0.983 | locus YGL167C, strain pmr1, hits give low values 0.981 | locus YGL173C, strain kem1, hits give low values 1.01 | locus YGL227W, strain vid30, hits give low values 1 | locus YGL240W, strain doc1, hits give low values 0.962 | locus YGL248W, strain PDE1, hits give low values 1.01 | locus YGL253W, strain hxk2, hits give low values 1.02 | locus YGR135W, strain pre9, hits give low values 0.953 | locus YGR229C, strain SMI1, hits give low values 0.987 | locus YGR252W, strain gcn5, hits give low values 0.932 | locus YHR013C, strain ard1, hits give low values 0.961 | locus YHR027C, strain rpn1, hits give low values 0.994 | locus YHR030C, strain SLT2, hits give low values 1.01 | locus YHR079C, strain IRE1 (second series), hits give low values 0.998 | locus YHR094C, strain hxt1, hits give low values 0.992 | locus YHR129C, strain ARP1, hits give low values 1.01 | locus YHR142W, strain chs7, hits give low values 1.02 | locus YHR200W, strain rpn10, hits give low values 0.987 | locus YIL066C, strain RNR3, hits give low values 1.02 | locus YIL073C, strain SPO22, hits give low values 1.08 | locus YIL125W, strain kgd1, hits give low values 0.974 | locus YIR030C, strain dcg1, hits give low values 1 | locus YJL092W, strain hpr5, hits give low values 1.01 | locus YJL095W, strain BCK1 (second series), hits give low values 0.995 | locus YJL095W, strain BCK1, hits give low values 1.02 | locus YJL115W, strain asf1, hits give low values 0.998 | locus YJL129C, strain trk1, hits give low values 1.03 | locus YJL134W, strain LCB3, hits give low values 1 | locus YJL154C, strain vps35, hits give low values 1 | locus YJL164C, strain tpk1, hits give low values 0.993 | locus YJL166W, strain qcr8, hits give low values 0.987 | locus YJL168C, strain set2, hits give low values 0.987 | locus YJL187C, strain SWE1 (second series), hits give low values 1.01
